# Screening results as filed in PubChem.
# E-sel TNF inh = blocks E-selectin expression induced by TNF alpha. HUVEC TNFa-induced E-selectin immunofluorescence, high content. inhibition, % at 2 µM. actives 0.71% (n = 120,000);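 active = inhibition above the batch mean plus 3 SD, and confirmed as a hit on visual image review, cut at about 43% in these data; inconclusive = passes the inhibition cutoff but fails visual image review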;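 also: 0% = TNF-stimulated DMSO wells and 100% = unstimulated control wells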
# cytoskel mod = alters cytoskeleton assembly in HUVEC cells; HUVEC TNFa F-actin phalloidin imaging, high content; inhibition, % at 2 µM; actives 0.18% (n = 91,000); AID 836;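 active = inhibition above the batch mean plus 3 SD and confirmed as a hit by visual image inspection, cut at about 30% in these data, passing the limit was not always enough; inconclusive = above the inhibition threshold but rejected on visual inspection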
# VCAM1 TNFa inh = reduces TNF alpha induced VCAM1 expression in HUVEC; HUVEC TNFa-induced VCAM-1 immunofluorescence, high-content imaging; inhibition, % at 2 µM; actives 0.48% (n = 95,000);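 active = inhibition above the batch mean plus 3 SD, with images confirmed as a hit by eye, cut at about 37% in these data; inconclusive = inhibition above that limit but hit not confirmed in images; inactive = inhibition not above that limit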;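 also: 0% = TNF-stimulated DMSO wells and 100% = unstimulated control wells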
# HUVEC tox TNFa = toxic to HUVEC cells under TNF alpha stimulation. HUVEC TNFalpha-stimulated, Hoechst cell count, imaging. cell count reduction, % at 2 µM. actives 0.17% (n = 93,000);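 active = cell count reduction exceeding the screen mean by over 5 SD, scaled to untreated wells per plate, cut at about 78% in these data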;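 also: cells counted after 24 h of TNF alpha exposure following the 1 h pretreatment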
# * hit, by the source's call; ? = inconclusive; · = no result given. Rows were chosen to be rich in hits. Some 1% of all compounds tested hit in one or more screens of this group.
SMILES,E-sel TNF inh,cytoskel mod,VCAM1 TNFa inh,HUVEC tox TNFa
O=C(CCn1c(=O)oc2ccccc21)N1CCN(c2ccccc2F)CC1,·,0,41,80*
CCC(C)Sc1nc(O)cc(=O)[nH]1 (stereo unspecified),·,-2,15,78*
CSc1nc(=O)n2cc(C)ccc2n1,64*,·,·,·
CCOC(=O)c1oc2ccccc2c1NC(=O)Cc1cccs1,·,-45,83*,75
CCCOc1cc(C)c(S(=O)(=O)NC2CC(C)(C)NC(C)(C)C2)cc1C,12,·,·,·
C=CCc1ccccc1OCC(O)CNC (stereo unspecified),4,67*,56*,94*
CCOC(=O)N1CCC(NC(=O)c2ccc(CS(=O)(=O)c3ccc(OC)cc3)o2)CC1,·,27,85*,-32
Cc1cc(N2CC(C(=O)O)CC2=O)ccc1Br (stereo unspecified),-12,-8,62,92*
CCOC(=O)/C(=C\c1cccnc1)C(=O)c1cc(C(C)=O)c(Nc2ccccc2)s1,18,·,54*,37
Cc1cc(N2CCC(C)CC2)nc(-n2nc(C)cc2C)n1,1,40*,-4,27
N#CCSc1nnc(Cc2cccc3ccccc23)n1C1CCCCC1,0,45,-7,-12
Nc1nnnn1/N=C/C=C/c1ccccc1,-23,·,·,·
CCOc1ccccc1C(=O)NCCC(=O)O,-19,100*,·,·
C=CCOc1c2ccc(C(=O)NCc3ccccc3OC)cc2nn1C,6,28,68*,72
COc1ccc(CCNc2oc(-c3ccc(OC)c(OC)c3)nc2C#N)cc1,5,0,24,20
N#Cc1ccccc1CSc1ccc(-c2nc3ccccc3[nH]2)cn1,-13,-28,-5,-1
c1ccc(-c2ccnc3nc(N4CCN(c5ccccc5)CC4)nn23)cc1,9,-16,1,-14
Cc1nnc(SCC(=O)N(C)c2ccccc2)n1Cc1ccccc1,89*,·,·,·
O=C(Cc1cccs1)NCc1ccccc1,-35,·,·,·
Cn1cc([N+](=O)[O-])c(C(=O)Nc2ccc(Br)cn2)n1,54*,-2,0,-12
O=C(CN1CCSCC1)N1CCc2[nH]c3ccc(Br)cc3c2C1,5,-18,61*,4
CCOc1ccc2[nH]c(C)c(CN3CCOCC3)c(=O)c2c1,·,76*,0,-37
COc1ccc(NC(=O)CSc2nnc(-c3cccs3)n2-c2ccccc2)cc1,·,38,3,-32
COc1ccc(CNC(=O)CCc2c(C)nc3ncnn3c2C)cc1,·,-24,-2,-10
CC1(C)NC(=O)N(CCCCOc2cccc(C(F)(F)F)c2)C1=O,-21,·,·,·
SMILES,E-sel TNF inh,cytoskel mod,VCAM1 TNFa inh,HUVEC tox TNFa
CC(=O)NC(=S)Nc1ccccc1C(=O)Nc1ccccc1,10,·,·,·
O=C(NCC(O)c1ccc([N+](=O)[O-])cc1)c1cccc(S(=O)(=O)N2CCCC2)c1 (stereo unspecified),31,·,·,·
Cc1ccc(C)n1NC(=O)c1cccs1,100*,-47,22,41
O=C(O)C1C2C=CC(O2)C1C(=O)NCCCn1ccnc1 (stereo unspecified),·,-6,5,-28
CNC(=S)NNC(=O)c1ccccc1F,-41,·,·,·
COc1ccc(C)cc1-n1nnnc1SCC(=O)Nc1cccnc1Cl,78*,·,·,·
O=C1c2ccccc2C(Nc2ccc(S(=O)(=O)N3CCCCCC3)cc2)N1Cc1ccco1 (stereo unspecified),66*,-2,4,-8
N#Cc1nc(-c2ccco2)oc1N1CCN(c2ccccc2)CC1,·,4,-18,-20
Cn1c(=O)[nH]c(=O)c2c1nc(CN1CCN(Cc3ccccc3)CC1)n2CC(N)=O,50*,·,·,·
CCN(CC)S(=O)(=O)c1ccc(-c2nnc(SCC(=O)Nc3ccc(OC)c(OC)c3)o2)cc1,4,-3,-16,-1
CCOC(=O)N1CCN(C(=O)C(C)(C)Oc2ccc(Cl)cc2)CC1,·,6,12,-36
COc1ccc(Br)cc1CN(C)CC(=O)Nc1cccc(S(N)(=O)=O)c1,5,·,·,·
COc1ccc(NC(=O)/C(Cl)=C(/Cl)S(=O)Cc2ccccc2)cn1 (stereo unspecified),·,8,88*,99*
COc1ccc2nc(NC(=O)C(NS(=O)(=O)c3cccc4nsnc34)C(C)C)sc2c1 (stereo unspecified),1,-9,13,86*
CN1C(=O)C2(NCCc3c2[nH]c2ccccc32)c2ccccc21 (stereo unspecified),12,-3,53*,·
O=S1(=O)CCN(C(CCO)c2cccc(C(F)(F)F)c2)CC1 (stereo unspecified),95*,·,·,·
COc1ccc(-n2c(-c3ccc(F)cc3)cnc2SCC(=O)NCc2ccco2)cc1,1,4,13,-9
CCCn1c(=N)n(CCOCCOCCn2c(=N)n(CCC)c3ccccc32)c2ccccc21,10,12,15,-6
COc1ccc(S(=O)(=O)Cc2ccc(C(=O)N3CCOCC3)o2)cc1,95*,·,·,·
Cc1cc2cc(C=C(C#N)C#N)c(Cl)nc2cc1C,58*,·,·,·
Cn1nnnc1SCC(=O)Nc1cc(C(C)(C)C)nn1-c1ccccc1,·,-63,12,-4
CN1CCN(C(=O)CCc2nc3ccccc3c(=O)[nH]2)CC1,12,-5,-15,-11
Cc1ccc(-n2c(C)cc(C=C(C#N)C#N)c2C)cc1,52*,-1,10,-13
O=C(Oc1nsnc1N1CCOCC1)N1CCCCC1,29,-1,5,-9
CN(C)CCCOc1cccc(Oc2ccccc2)c1,0,·,·,·
SMILES,E-sel TNF inh,cytoskel mod,VCAM1 TNFa inh,HUVEC tox TNFa
COc1cccc(=O)c2c(C)oc(C)c12,7,-3,11,0
COc1ccc(NC(=S)Nc2ccccc2)cn1,-11,·,·,·
Cc1c(NC(=O)c2ccccc2N)cccc1C(=O)O,-3,-4,21,-21
CCOC(=O)C1=C(CSc2nc3c(cc2C#N)CN(C)CC3)OC(N)=C(C#N)C1c1ccccc1 (stereo unspecified),·,12,?,99*
N#CCc1ccc(NS(=O)(=O)c2cccs2)cc1,64*,·,·,·
O=C(CSc1nccn1-c1ccc(Cl)cc1)NCc1ccc2c(c1)OCO2,-21,9,1,-27
Nc1ccccc1NC(=O)c1ccccc1N,·,-3,81*,93*
CC(=O)Nc1ccc(S(=O)(=O)NC2(C(F)(F)F)N=C(c3ccccc3)NC2=O)cc1 (stereo unspecified),5,-9,6,10
C/C(=N\NC(=O)c1cccc(C)c1)c1ccc(N2CCOCC2)cc1,100*,-13,-9,2
O=C(CSc1nnc(-c2cccs2)n1-c1ccccc1)N1CCCC1,21,-44,59,88*
O=C1C=C(c2ccccc2)C(O)(c2ccccc2)C1 (stereo unspecified),61*,2,-1,-24
Cc1ccccc1-n1ccnc1SCC(=O)O,65*,-8,-18,-3
COc1ccccc1CC1(C)NC(=O)N(CC(=O)N2CC(C)OC(C)C2)C1=O (stereo unspecified),87*,3,4,-1
Cc1c(Br)c([N+](=O)[O-])nn1CC(=O)Nc1sc2c(c1C(=O)OC(C)C)CCCC2,64*,8,10,-4
CC(C)Oc1ccccc1C1CC(=O)Nc2cc3c(cc21)OCCO3 (stereo unspecified),-8,2,86*,46
